MCF10A rerep = DNA re-replication induction in MCF 10a cells | MCF 10A DNA re-replication, Hoechst nuclear intensity, 48 h | Potency, µM (top dose mostly 46.1 µM), without a hit: at the highest dose activity, positive = re-replication, most hits filed as activators | actives 2.9% (n = 350,000); also: % of control where 0% means no effect; nearly all actives have a fitted effect of over 50% in size
SW480 rerep = inducers of DNA re-replication in SW480 colon cancer cells; SW480 DNA re-replication, Hoechst DNA content imaging, 48 h; Potency, µM (titrated, usually from 46.1 µM), for inactives: at the top dose re-replication activation, actives largely listed as activators; actives 1.8% (n = 340,000); AID 624297; also: % of control where 0% means no effect; nearly all actives have a fitted effect of over 55% in size
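Readout is total intensity of Hoechst-stained nuclei, excited at 405 nm and collected at 500-530 nm. Compound treatment lasted 48 hr at 37 C in 5% CO2 before staining.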
a7 integrin act = activators of alpha7 integrin expression for muscular dystrophy. alpha7betagal myoblasts, beta-gal FDG fluorescence, 48 h. Potency, µM (top dose mostly 38.3 µM), without a hit: at the highest dose activation, most hits filed as activators. actives 0.064% (n = 350,000). AID 624291;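 also: 100% = response of the positive control SU9516; nearly all actives have a fitted effect of over 60% in size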
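Alpha7betagal+/- myoblasts (passage 13) were plated 16-24 hr, then exposed to compounds (1:260 dilution of DMSO stock) for 48 hours at 37C. After MPER lysis, β-galactosidase reporter activity was read as FDG fluorescence (ex 480/em 540) after 30 minutes.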
AT treatment = potential ataxia-telangiectasia treatment; Potency, µM (series often up to 57.5 µM), for inactives: at the top dose activation, most hits filed as activators; actives 0.19% (n = 320,000); F2112 A-T fibroblasts, KAP-1 phosphorylation AlphaLISA; neocarzinostatin DNA damage 30 min before lysis; also: % of control where 0% means no effect; nearly all actives have a fitted effect of over 45% in size
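hTERT-immortalized A-T patient fibroblasts (F2112), 500 cells/well in OPTI-MEM, 1% FBS, got compounds for 60 min, then NCS for 30 min at 37C. Lysates were then assayed for phospho-KAP-1 by AlphaLISA (anti-pKAP1 donor, anti-KAP1 acceptor beads), 6 hr at 25C.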
Mito fusion act = blocks mitochondrial division or promotes mitochondrial fusion; S. cerevisiae fusion-defective mutant growth rescue, CellTiterGlo 48 h; Potency, µM (top dose mostly 46.1 µM), for the others: top-dose growth rescue (activation), usual class: activators; actives 0.23% (n = 320,000); AID 485298; also: % of control where 0% means no effect; nearly all actives have a fitted effect of over 45% in size
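Luminescent cell viability in 1536-well qHTS format served as the measure of rescued growth in ts fusion-mutant S. cerevisiae cultured on non-fermentable YPEG for 48 hours at 37C.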
Active calls of the source: *. A selection: hits, their analogues and other compounds. The true share with any hit is near 4.2%. Calls follow the shape of the dose curve; as a rule, active = well fitted activation curve with a large enough effect; inconclusive = small, poorly fitted or top-dose-only effect; inactive = no such curve, though single readings can be large or run the other way. Potency is read from the fitted curve at half-maximal effect.

COc1ccc2c(c1)CCC1C2CCC2(C)C(O)C(=O)CC12 (stereo not drawn) was read as MCF10A rerep 0.7%, SW480 rerep -0.2% and a7 integrin act -5.1%.
`O=C(NN(c1ccccc1)c1ccccc1)c1ccc([N+](=O)[O-])o1` gave MCF10A rerep inconclusive, SW480 rerep 11.6µM*, a7 integrin act -40.8%, AT treatment 8.5% and Mito fusion act -2.3%.
For CC(NC(=O)OCc1ccccc1)C(=O)Oc1cc2oc(=O)cc(-c3ccccc3)c2cc1Cl (stereo not drawn) the results were MCF10A rerep 18.4µM*, SW480 rerep inconclusive, a7 integrin act inconclusive, AT treatment 0.1% and Mito fusion act 8.9%.
COc1ccccc1CNC(=O)c1ccccc1OC was read as MCF10A rerep 9.2µM*, SW480 rerep -12.4%, a7 integrin act 21.7%, AT treatment 3.6% and Mito fusion act 6.1%.
O=[N+]([O-])c1ccc(NN=Cc2cccc(O)c2)nc1 was read as MCF10A rerep 16.4µM*, SW480 rerep inconclusive and a7 integrin act 11.6%.
For CC(=O)N1CCN(c2ccc(NCc3ccc(F)cc3)cc2)CC1 the results were MCF10A rerep -1.2%, SW480 rerep 3.4%, a7 integrin act -12.3%, AT treatment 13.7% and Mito fusion act -5.5%.
`COc1ccc(NC(=O)Nc2cccc3c2O[C@H](CN(C)Cc2ccc(-c4ccccc4)cc2)[C@@H](C)CN([C@H](C)CO)C3=O)cc1` gave MCF10A rerep -4.8%, SW480 rerep -3.9%, a7 integrin act 9.8% and AT treatment -0.7%.
For O=C(CN1CCOCC1)Nc1scc2c1c(=O)oc1ccccc12 the results were MCF10A rerep 0.0%, SW480 rerep -63.0%, a7 integrin act 6.0%, AT treatment -1.8% and Mito fusion act -4.8%.
COc1cc(/C=C/c2nc3ccccc3s2)cc(OC)c1O was read as MCF10A rerep inconclusive, SW480 rerep 3.1%, a7 integrin act inactive, AT treatment 0.3% and Mito fusion act -4.1%.
`CC(=O)NC(Cc1ccccc1)C(=O)Oc1ccc2ccccc2c1` (stereo not drawn) gave MCF10A rerep 0.6%, SW480 rerep 4.3% and a7 integrin act 9.2%.
For CCOC(=O)C1=C(O)/C(=C/c2ccc(-c3ccccc3C(=O)O)o2)SC1=Nc1ccc(OC)cc1 the results were MCF10A rerep 3.8%, SW480 rerep -2.3%, a7 integrin act -3.4%, AT treatment -2.7% and Mito fusion act -1.7%.
Screening COCCCn1c(=O)/c(=C\c2ccccc2OC(F)F)s/c1=C(/C#N)C(=O)NC(C)C returned MCF10A rerep 9.0%, SW480 rerep -3.7%, a7 integrin act -11.6%, AT treatment 1.5% and Mito fusion act -0.1%.
Cc1nn(Cc2ccc(C(=O)Nc3nccs3)cc2)c(C)c1Cl was read as MCF10A rerep 5.8µM*, SW480 rerep -4.1%, a7 integrin act 0.0%, AT treatment 0.1% and Mito fusion act 0.8%.
COc1c(Cl)cc(C(=O)NN)cc1Cl was read as MCF10A rerep inconclusive, SW480 rerep 13µM*, a7 integrin act -5.5%, AT treatment -8.8% and Mito fusion act -3.8%.
`C#CCOCCOCCOCCNc1nc(N2CCN(C(=O)[C@H](CCC(=O)O)n3cc([C@@H](N)[C@H](C)CC)nn3)CC2)nc(N2CCN(C(=O)[C@H](CCC(=O)O)n3cc([C@@H](N)CCSC)nn3)CC2)n1` gave MCF10A rerep -6.3%, SW480 rerep -1.5%, a7 integrin act 2.3% and AT treatment -30.0%.
Cc1c(CN(C)Cc2cn(C)nc2-c2ccccc2F)[nH]c2ccccc12 was read as MCF10A rerep 18.4µM*, SW480 rerep inconclusive, a7 integrin act -16.3%, AT treatment 3.3% and Mito fusion act -1.9%.
`Cc1cc(N2CCN(C)CC2)nc2ccc(NC(=S)N3CCN(c4cccc(Cl)c4)CC3)cc12` gave MCF10A rerep 7.31µM*, SW480 rerep 9.2µM*, a7 integrin act 15.4%, AT treatment 2.0% and Mito fusion act -3.2%.
COc1ccc(NC(=O)CCc2nnc3ccc(N4CCN(c5cccc(OC)c5)CC4)nn23)cc1 was read as MCF10A rerep -16.5%, SW480 rerep -10.6%, a7 integrin act 8.0%, AT treatment -5.5% and Mito fusion act 3.1%.
`Cc1cccc(C)c1OCC(=O)N=Nc1c(O)[nH]c2ccc(Br)cc12` gave MCF10A rerep 20.6µM*, SW480 rerep inconclusive, a7 integrin act 5.0%, AT treatment 2.4% and Mito fusion act 12.8%.
